The first experiment relates to IRAK4. To be noted: concentration: 1 μM, replicates: in singlicate; n = 1.
For `Cl.Cl.c1ccc(-c2cc3ccncc3cc2OC2CCNCC2)cc1` [GSK1122999], the “%Inh” value amounted to 1%.

Consider `CCc1nc(-c2cccc(N(C)S(=O)(=O)c3ccccc3)c2)c(-c2ccnc(Nc3ccc(N4CCN(C(C)=O)CC4)nc3)n2)s1` [GSK1645895], for which the “%Inh” value came out at 13%.

On to `Clc1ccc(-c2cc(-c3c[nH]nc3-c3ccccn3)ccn2)cc1` [GW681251], for which the “%Inh” value stood at 8%.

For the compound `Clc1cccc(-c2nc(Nc3ccncc3)c3ccccc3n2)c1` [GW873004], the “%Inh” value amounted to 0%.

In the case of `Cc1ccc(C)c(NC(=O)NCCNc2ccnc(Nc3ccc(F)cc3)n2)c1` [GSK1379878], the “%Inh” value is listed as 0%.

With `O=C(Nc1ccccc1)Nc1ccc(Oc2ccc3nccn3n2)cc1`, the “%Inh” value worked out at 0%.

With `FC(F)(F)c1cc(Nc2nccc(-c3c(-c4ccc(Cl)cc4)nn4ncccc34)n2)ccc1Cl` [GW829351], the “%Inh” value was found to be 0%.

For the compound `COc1ccc(NC(=O)c2ccc(-c3cc(-c4nnc(C)o4)ccc3C)cc2)cc1` [GW595885], the “%Inh” value amounted to 16%.

As for `NC(=O)c1sc(-n2cnc3ccccc32)cc1OCc1ccccc1F` [GSK1024306], the “%Inh” value came out at 0%.

On to `CC(=O)Nc1n[nH]c2ncc(-c3ccccc3)cc12` [SB-548492], for which the “%Inh” value was 0%.

Turning to `CCC(CC)(CC)n1cnc2c(N)ncnc21` [SKF-97620], the “%Inh” value is 0%.

In the case of `COc1cc2ncnc(Nc3ccc(OCc4ccccc4Br)c(Cl)c3)c2cc1OC.Cl` [GI261590], the “%Inh” value worked out at 18%.

In the case of `CN1c2ccc(-c3ccc(C(=O)NCCO)cc3)cc2-c2[nH]ncc2S1(=O)=O`, the “%Inh” value amounted to 0%.

For the compound `Cl.c1ccc(Cn2ccc3cc(Nc4ncnc5ccccc45)ccc32)cc1` [GW275568], the “%Inh” value was found to be 0%.

Consider `O=c1cc(N2CCOCC2)nc2n(Cc3cccc(Cl)c3)ccn12` [GSK2296823], for which the “%Inh” value amounted to 16%.

Regarding `CSc1ccc(NC2=C(c3ccccc3Cl)C(=O)NC2=O)cc1` [SB-342411], the “%Inh” value is 19%.

Regarding `Fc1ccc(Nc2nccc(-c3c(-c4ccc(Cl)cc4)nn4ncccc34)n2)cc1F` [GW829058], the “%Inh” value is reported as 0%.

Regarding `O=C(Nc1ccccc1F)NC1CCN(c2ccnc(Nc3ccc(F)cc3)n2)C1` (stereo not drawn) [GSK1379722], the “%Inh” value is recorded as 14%.

For `N#Cc1ccc(Oc2ccc(Nc3ncnc4cc[nH]c34)cc2Cl)cc1`, the “%Inh” value stood at 13%.

With `Oc1ccc2ncnc(Nc3ccc(OCc4ccccc4)cc3)c2c1` [GI262866], the “%Inh” value is 5%.

For the compound `O=C(Nc1n[nH]c2nc(-c3ccco3)c(Br)cc12)c1ccc(CN2CCCC2)cc1.O=C(O)[C@H](O)[C@@H](O)C(=O)O` [SB-742352], the “%Inh” value is on record as 0%.

Consider `CNc1nccc(-c2c(-c3ccc(F)cc3)ncn2CCCN2CCOCC2)n1` [SB-222516], for which the “%Inh” value amounted to 9%.

With `O=C(c1ccc(-c2cc(-c3c[nH]nc3-c3ccccn3)ccn2)cc1)N1CCCC1` [GW792479], the “%Inh” value is 0%.

As for `CSc1nn2c(=O)cc(N3CCOCC3)nc2n1Cc1cccc(Cl)c1Cl` [GSK2347225], the “%Inh” value worked out at 0%.

Consider `Nc1nc(-c2ccc3c(N)n[nH]c3c2)cc(N2CCCCC2)n1` [GSK2228768], for which the “%Inh” value is listed as 9%.

As to `Cc1cccc(-c2nc(Nc3ccc4[nH]nnc4c3)c3ccccc3n2)n1` [GW867587], the “%Inh” value is listed as 0%.

Regarding `COc1ccc(NC(=O)Nc2ccc(C)c(-c3ccc(C(=O)Nc4ccncc4)cc3)c2)cc1` [GSK1398475], the “%Inh” value is 0%.

For the compound `CC(C)(C)c1ccc(-n2cnc3c(N)ncnc32)cc1` [SKF-97263], the “%Inh” value came to 0%.

`CCCc1ccc(S(=O)(=O)NC2CCN(c3ccnc(Nc4ccc(OC)cc4)n3)C2)cc1` (stereo not drawn) [GSK1379737]: the “%Inh” value amounted to 24%.

`Clc1cc(Nc2ncnc3cc[nH]c23)ccc1OCc1ccccn1`: the “%Inh” value is reported as 2%.

Consider `CC(C)(C)OC(=O)NC1CCCN(c2cc(-c3ccc4c(N)n[nH]c4c3)nc(N)n2)C1` (stereo not drawn) [GSK2286096], for which the “%Inh” value stood at 8%.

As for `C[C@@H]1CCN(C(=O)CO)C[C@@H]1N(C)c1ncnc2[nH]ccc12`, the “%Inh” value stood at 0%.

On to `COC(=O)c1cccc(NC(=O)NCCNc2ccnc(Nc3ccc(F)cc3)n2)c1` [GSK1379883], for which the “%Inh” value was 4%.

With `Nc1nc(-c2ccc3c(N)n[nH]c3c2)cc(N2CCC[C@@H](C(=O)Nc3ccccc3)C2)n1.O=C(O)C(F)(F)F.O=C(O)C(F)(F)F` [GSK2288359], the “%Inh” value came to 0%.

With `OCCOCCn1ccc2ncnc(Nc3ccc(Oc4cccc(Cl)c4)c(Cl)c3)c21`, the “%Inh” value amounted to 0%.

For `c1ccc(-c2ccc3c(-c4ccnc(Nc5ccc6c(c5)OCCO6)n4)cnn3n2)cc1` [GW818941], the “%Inh” value is listed as 6%.

A further experiment has as its system ITK. To be noted: concentration: 1 μM, replicates: in singlicate; n = 1.
With `Cl.Cl.c1ccc(-c2cc3ccncc3cc2OC2CCNCC2)cc1` [GSK1122999], the “%Inh” value worked out at 11%.

In the case of `CCc1nc(-c2cccc(N(C)S(=O)(=O)c3ccccc3)c2)c(-c2ccnc(Nc3ccc(N4CCN(C(C)=O)CC4)nc3)n2)s1` [GSK1645895], the “%Inh” value is on record as 0%.

In the case of `Clc1ccc(-c2cc(-c3c[nH]nc3-c3ccccn3)ccn2)cc1` [GW681251], the “%Inh” value is 16%.

Take `Clc1cccc(-c2nc(Nc3ccncc3)c3ccccc3n2)c1` [GW873004]: the “%Inh” value amounted to 21%.

With `Cc1ccc(C)c(NC(=O)NCCNc2ccnc(Nc3ccc(F)cc3)n2)c1` [GSK1379878], the “%Inh” value is listed as 0%.

For `O=C(Nc1ccccc1)Nc1ccc(Oc2ccc3nccn3n2)cc1`, the “%Inh” value is on record as 20%.

In the case of `FC(F)(F)c1cc(Nc2nccc(-c3c(-c4ccc(Cl)cc4)nn4ncccc34)n2)ccc1Cl` [GW829351], the “%Inh” value amounted to 0%.

As to `COc1ccc(NC(=O)c2ccc(-c3cc(-c4nnc(C)o4)ccc3C)cc2)cc1` [GW595885], the “%Inh” value turned out to be 6%.

Regarding `NC(=O)c1sc(-n2cnc3ccccc32)cc1OCc1ccccc1F` [GSK1024306], the “%Inh” value was 8%.

Regarding `CC(=O)Nc1n[nH]c2ncc(-c3ccccc3)cc12` [SB-548492], the “%Inh” value amounted to 0%.

On to `CCC(CC)(CC)n1cnc2c(N)ncnc21` [SKF-97620], for which the “%Inh” value was determined as 9%.

With `COc1cc2ncnc(Nc3ccc(OCc4ccccc4Br)c(Cl)c3)c2cc1OC.Cl` [GI261590], the “%Inh” value turned out to be 12%.

As to `CN1c2ccc(-c3ccc(C(=O)NCCO)cc3)cc2-c2[nH]ncc2S1(=O)=O`, the “%Inh” value is on record as 12%.

For `Cl.c1ccc(Cn2ccc3cc(Nc4ncnc5ccccc45)ccc32)cc1` [GW275568], the “%Inh” value came to 12%.

In the case of `O=c1cc(N2CCOCC2)nc2n(Cc3cccc(Cl)c3)ccn12` [GSK2296823], the “%Inh” value came out at 19%.

As for `CSc1ccc(NC2=C(c3ccccc3Cl)C(=O)NC2=O)cc1` [SB-342411], the “%Inh” value is given as 4%.

Consider `Fc1ccc(Nc2nccc(-c3c(-c4ccc(Cl)cc4)nn4ncccc34)n2)cc1F` [GW829058], for which the “%Inh” value was 18%.

As for `O=C(Nc1ccccc1F)NC1CCN(c2ccnc(Nc3ccc(F)cc3)n2)C1` (stereo not drawn) [GSK1379722], the “%Inh” value was 12%.

Regarding `N#Cc1ccc(Oc2ccc(Nc3ncnc4cc[nH]c34)cc2Cl)cc1`, the “%Inh” value turned out to be 9%.

On to `Oc1ccc2ncnc(Nc3ccc(OCc4ccccc4)cc3)c2c1` [GI262866], for which the “%Inh” value came to 4%.

Consider `O=C(Nc1n[nH]c2nc(-c3ccco3)c(Br)cc12)c1ccc(CN2CCCC2)cc1.O=C(O)[C@H](O)[C@@H](O)C(=O)O` [SB-742352], for which the “%Inh” value came out at 3%.

In the case of `CNc1nccc(-c2c(-c3ccc(F)cc3)ncn2CCCN2CCOCC2)n1` [SB-222516], the “%Inh” value is reported as 4%.

In the case of `O=C(c1ccc(-c2cc(-c3c[nH]nc3-c3ccccn3)ccn2)cc1)N1CCCC1` [GW792479], the “%Inh” value was found to be 0%.

`CSc1nn2c(=O)cc(N3CCOCC3)nc2n1Cc1cccc(Cl)c1Cl` [GSK2347225]: the “%Inh” value is recorded as 13%.

For `Nc1nc(-c2ccc3c(N)n[nH]c3c2)cc(N2CCCCC2)n1` [GSK2228768], the “%Inh” value worked out at 18%.

Take `Cc1cccc(-c2nc(Nc3ccc4[nH]nnc4c3)c3ccccc3n2)n1` [GW867587]: the “%Inh” value is 0%.

With `COc1ccc(NC(=O)Nc2ccc(C)c(-c3ccc(C(=O)Nc4ccncc4)cc3)c2)cc1` [GSK1398475], the “%Inh” value came out at 9%.

As for `CC(C)(C)c1ccc(-n2cnc3c(N)ncnc32)cc1` [SKF-97263], the “%Inh” value came out at 6%.

On to `CCCc1ccc(S(=O)(=O)NC2CCN(c3ccnc(Nc4ccc(OC)cc4)n3)C2)cc1` (stereo not drawn) [GSK1379737], for which the “%Inh” value is on record as 14%.

With `Clc1cc(Nc2ncnc3cc[nH]c23)ccc1OCc1ccccn1`, the “%Inh” value was 0%.

For the compound `CC(C)(C)OC(=O)NC1CCCN(c2cc(-c3ccc4c(N)n[nH]c4c3)nc(N)n2)C1` (stereo not drawn) [GSK2286096], the “%Inh” value is given as 6%.

Turning to `C[C@@H]1CCN(C(=O)CO)C[C@@H]1N(C)c1ncnc2[nH]ccc12`, the “%Inh” value is listed as 0%.

Turning to `COC(=O)c1cccc(NC(=O)NCCNc2ccnc(Nc3ccc(F)cc3)n2)c1` [GSK1379883], the “%Inh” value was 11%.

As for `Nc1nc(-c2ccc3c(N)n[nH]c3c2)cc(N2CCC[C@@H](C(=O)Nc3ccccc3)C2)n1.O=C(O)C(F)(F)F.O=C(O)C(F)(F)F` [GSK2288359], the “%Inh” value is listed as 0%.

Regarding `OCCOCCn1ccc2ncnc(Nc3ccc(Oc4cccc(Cl)c4)c(Cl)c3)c21`, the “%Inh” value was determined as 0%.

Turning to `c1ccc(-c2ccc3c(-c4ccnc(Nc5ccc6c(c5)OCCO6)n4)cnn3n2)cc1` [GW818941], the “%Inh” value is 9%.

The record behind these values is paper PMC5540273 (PLoS ONE, 2017).
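Further: KINOMEscan kinase panel screen.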
